Measured values taken from PubChem BioAssay AID652048 (National Center for Advancing Translational Sciences (NCATS), 2013).
Where “and” joins values, the source holds several entries; their conditions need not be identical. Equal values may be shown once. The whole screen tested about 410,000 compounds, of which about 2,400 (0.59%) were called active. The list comes from a sample in which actives are over-represented; it also holds similar structures and randomly drawn compounds. Unmarked numbers belong to inactive results. Cut-off read from the data, not from the text of the source: active = max activation above about 30%; inactive = the rest. Where a SMILES comes first, the peptide text is derived from it. Bridges are numbered along the chain shown (N, C = ends). [ ]: non-standard residue; d: D form. The star is where a group is joined. X1 = CC[C@H](C)CCCCC(=O)*; Dab = NCC[C@H](N)C(=O)O

What follows are compounds tested against D(3) dopamine receptor (Homo sapiens) (UniProt P35462) (assay: qHTS of D3 Dopamine Receptor Agonist: qHTS). Settings: D3R DiscoveRx beta-arrestin cells, luminescence, 90 min; stronger effect = higher value.
D(3) dopamine receptor (Homo sapiens), sequence (P35462 whole entry, looked up): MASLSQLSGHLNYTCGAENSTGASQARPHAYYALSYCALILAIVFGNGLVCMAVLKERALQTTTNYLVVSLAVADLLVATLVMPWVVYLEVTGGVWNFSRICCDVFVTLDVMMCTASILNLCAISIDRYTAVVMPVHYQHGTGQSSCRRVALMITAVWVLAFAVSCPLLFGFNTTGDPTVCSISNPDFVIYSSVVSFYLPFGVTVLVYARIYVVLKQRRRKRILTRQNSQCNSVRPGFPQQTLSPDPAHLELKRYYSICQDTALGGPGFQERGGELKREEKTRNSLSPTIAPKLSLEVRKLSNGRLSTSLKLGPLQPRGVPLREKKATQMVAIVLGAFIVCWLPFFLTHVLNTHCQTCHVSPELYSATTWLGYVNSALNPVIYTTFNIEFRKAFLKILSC
Procedure, shortened: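 Agonist mode: compounds and dopamine controls were applied to plated cells for 90 min at 37 degrees C after an overnight attachment at 1500 cells/well. Luminescent read-out followed 30 - 60 minutes at room temperature with DiscoveRx detection reagent.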
Note: 0% is about no effect.

Question: Which max activation does the source give for Cc1ccc(S(=O)(=O)c2nnn3c2nc(N2CCN(c4ccccc4F)CC2)c2cc(Cl)ccc23)cc1C here?
Answer: 4.43%

Question: How did the max activation turn out when Cc1ccc(CNC(=O)Cc2cn(C)c3ccccc23)cc1 was run?
Answer: -3.47%

Question: How did the max activation turn out when C=CCOc1c2ccc(C(=O)N(CC)c3ccc(OC)cc3)cc2nn1C was run?
Answer: 36.4% (active)

Question: CC(C)=CCc1ccc(O)c(=O)cc1C(C)C was tested. Which max activation did it give?
Answer: -8.37%

Question: How did the max activation turn out when NS(=O)(=O)c1ccc(NC(=O)/C=C/c2ccccc2Cl)cc1 was run?
Answer: 2.71%

Question: With Cc1cccc(C(=O)OC(C)C(=O)NC2CCCc3ccccc32)c1O (stereo unspecified) as the compound, how does the max activation read?
Answer: -10.5%

Question: With CCc1ccc(-n2c(=S)sc3c(=O)n(-c4ccccc4OC)c(=S)[nH]c32)cc1 as the compound, how does the max activation read?
Answer: 0.277%

Question: With Cc1ccccc1Nc1nn2c(=O)c3ccc(C(=O)NCCc4ccc(Cl)cc4)cc3nc2s1 as the compound, how does the max activation read?
Answer: 4.22%

Question: How did the max activation turn out when Cn1nnc2c(N3CCN(c4ccccc4)CC3)ncnc21 was run?
Answer: 1.99%

Question: For CCC(=O)N1N=C(c2ccc(OC)cc2)CC1c1cn(-c2ccccc2)nc1-c1cccs1 (stereo unspecified), which max activation is on record?
Answer: -10.2%

Question: For CCOC(=O)c1ccc(NC(=O)c2nc[nH]c2C(=O)NCc2ccccc2)cc1, which max activation is on record?
Answer: 56.5% (active)

Question: For Cc1cccc(CNC(=O)c2cnc3sc(N4CCCCC4)nn3c2=O)c1, which max activation is on record?
Answer: 6.54%

Question: With CC[C@H](C)CCCCC(=O)N[C@@H](CCN)C(=O)N[C@H](C(=O)N[C@@H](CCN)C(=O)N[C@H]1CCNC(=O)[C@@H]([C@H](C)O)NC(=O)[C@H](CCN)NC(=O)[C@H](CCN)NC(=O)[C@H](CC(C)C)NC(=O)[C@@H](CC(C)C)NC(=O)[C@H](CCN)NC1=O)[C@@H](C)O (X1-[Dab]T[Dab][Dab][Dab][dL]L[Dab][Dab][dT]; lactam 4-C) as the compound, how does the max activation read?
Answer: -1.99%

Question: With O=C1CCN(CCc2ccccc2)CCN1CCOc1ccccc1 as the compound, how does the max activation read?
Answer: -27.1%

Question: For COc1cc2c(-c3ccc4c(c3)OCO4)c(-c3ccsc3)oc(=O)c2cc1OC, which max activation is on record?
Answer: 30.4% (active)

Question: For CCCCNc1c(-c2ccc(OC)c(Sc3ccc(OC)cc3)c2)nc2ccc(Cl)cn12, which max activation is on record?
Answer: 44.7% (active)

Question: How did the max activation turn out when COc1ccc(-c2cc(-c3nc(-c4cc(OC)c(OC)c(OC)c4)no3)[nH]n2)c(OC)c1 was run?
Answer: 5.61%

Question: For CC(C(=O)O)c1ccc(C2CCCCC2)c2ccccc12 (stereo unspecified), which max activation is on record?
Answer: 4%

Question: Cc1ccc(NC(=O)c2nc(S(=O)(=O)Cc3cccc(C)c3)ncc2Cl)cc1 was tested. Which max activation did it give?
Answer: -23.7%

Question: Which max activation does the source give for C=C1CC[C@H](O)CC1=C/C=C1\CCC[C@]2(C)[C@@H]([C@H](C)/C=C/[C@H](C)C(C)C)CC[C@@H]12 here?
Answer: 14.3%

Question: Which max activation does the source give for CCOc1ccccc1CNC(=O)c1ccc(-n2c(C)cc3c2CCC(C)C3)cc1 (stereo unspecified) here?
Answer: -10.9%

Question: For CO[C@H]1[C@@H](O)[C@H](N)[C@@H](O[C@H]2O[C@H]([C@H](C)N)CC[C@H]2N)[C@H](O)[C@@H]1N(C)C(=O)CN, which max activation is on record?
Answer: 4.34%

Question: How did the max activation turn out when CCOC(=O)c1cc(-c2ccccc2C)n(Cc2cc(C)no2)n1 was run?
Answer: 59.5% (active)

Question: For O=CN1CCN(C(=O)c2ccc(Br)o2)CC1, which max activation is on record?
Answer: -4.54%

Question: With O=C(NC1CCCCC1)c1ccc2c(c1)N(Cc1ccc(Cl)cc1)C(=O)c1ccccc1S2=O (stereo unspecified) as the compound, how does the max activation read?
Answer: 3.22%

Question: COC(=O)C1CC2=C(CC(C)(C)CC2=O)N(c2ccccc2)C1=O (stereo unspecified) was tested. Which max activation did it give?
Answer: 32.1% (active)

Question: COCCCNC(=O)CSc1nc2ccc(N3CCOCC3)cc2c(=O)n1CCc1ccccc1 was tested. Which max activation did it give?
Answer: -3.98%

Question: COCOc1cc(O)c(C(=O)/C=C/c2ccc(OCOC)c(OCOC)c2)c(OCOC)c1 was tested. Which max activation did it give?
Answer: 32% (active)

Question: With O=C(NCCN1C(=O)S/C(=C\c2cccnc2)C1=O)c1ccc(S(=O)(=O)N2CCCC2)cc1 as the compound, how does the max activation read?
Answer: 31.1% (active)

Question: O=C1N(Cc2ccccc2)c2ccc(Cl)cc2C1(O)c1c[nH]c2ccccc12 (stereo unspecified) was tested. Which max activation did it give?
Answer: 8.47%

Question: Which max activation does the source give for Oc1ccccc1-c1nc2ccc(Cl)cn2c1Nc1ccc2c(c1)OCCO2 here?
Answer: -2.82%

Question: With CCCn1c2ccccc2c2cnn(CC(=O)N3CCCC(C(=O)OCC)C3)c(=O)c21 (stereo unspecified) as the compound, how does the max activation read?
Answer: 6.55%

Question: How did the max activation turn out when CSCCC(NS(=O)(=O)c1ccc(C)cc1)C(=O)N1CCCC1 (stereo unspecified) was run?
Answer: -0.577%

Question: Which max activation does the source give for O=P(O)(O)OC[C@H](O)CO here?
Answer: -12.8%

Question: For CCOC(=O)CSc1nnc(CNC(=O)c2cccs2)n1-c1cc(OC)ccc1OC, which max activation is on record?
Answer: 6.63%

Question: How did the max activation turn out when COc1cc2c(cc1OC)[C@@H](Cc1cc(OC)c(OC)c(OC)c1)[N+](C)(CCCOC(=O)CC/C=C/CCC(=O)OCCC[N+]1(C)CCc3cc(OC)c(OC)cc3[C@H]1Cc1cc(OC)c(OC)c(OC)c1)CC2 (stereo partly specified) was run?
Answer: 4.34% and 3.72%

Question: COc1cccc(CNC(=O)CN2C(=O)CCc3cc(S(=O)(=O)N4CCOCC4)ccc32)c1 was tested. Which max activation did it give?
Answer: 7.79%

Question: How did the max activation turn out when CC[C@H](C)CCCCC(=O)N[C@@H](CCN)C(=O)N[C@H](C(=O)N[C@@H](CCN)C(=O)N[C@H]1CCNC(=O)[C@H]([C@@H](C)O)NC(=O)[C@H](CCN)NC(=O)[C@H](CCN)NC(=O)[C@H](CC(C)C)NC(=O)[C@@H](CC(C)C)NC(=O)[C@H](CCN)NC1=O)[C@@H](C)O (X1-[Dab]T[Dab][Dab][Dab][dL]L[Dab][Dab]T; lactam 4-C) was run?
Answer: 0.26%

Question: For Cc1cccc(NC(=O)c2nc[nH]c2C(=O)NCC(=O)OCc2ccccc2)c1, which max activation is on record?
Answer: 74.4% (active)

Question: O=C(CSc1nccn1-c1ccc(F)cc1)Nc1cccc2ccccc12 was tested. Which max activation did it give?
Answer: 7.68%

Question: Which max activation does the source give for CCC(C)[C@@H](N)C(=O)O (stereo partly specified) here?
Answer: 1.21%

Question: Which max activation does the source give for Cc1c(C)n(Cc2ccc(Cl)cc2)c2ccc(C(=O)N3CCN(c4ccccc4F)CC3)cc12 here?
Answer: -3.88%

Question: How did the max activation turn out when COc1cc(NS(=O)(=O)c2ccc3c(c2)OCC(C(=O)N2CCCC2)O3)cc(OC)c1 (stereo unspecified) was run?
Answer: 19.5%

Question: COc1cccc2c1cc1c(=O)n(CC(=O)N3CCN(c4cccc(Cl)c4)CC3)nc(C)n12 was tested. Which max activation did it give?
Answer: 9.45%

Question: COC(=O)c1c(NC(=O)CCCOc2ccccc2)sc2c1CCC(C)C2 (stereo unspecified) was tested. Which max activation did it give?
Answer: 4.8%

Question: How did the max activation turn out when COc1ccc2cc(C3=CC(=O)C[C@H](c4ccc5c(c4)OCO5)C3)ccc2c1 was run?
Answer: 38.7% (active)
